The values below come from PubChem BioAssay (EPA / NIEHS).

Usually AC50 stands for the midpoint of the concentration-response curve, whichever way the signal moves.

A short description of assay [1]: ATG_TAL_CIS: Attagene CIS-FACTORIAL HepG2 Assay for human TAL Basal Promoter (AID 2282966; active means hit-call score of the fitted dose curve at least 0.9, where 1 is the maximum; inactive means score below 0.9;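 further: background control endpoint measuring basal TAL promoter reporter mRNA not a specific factor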). Particulars: HepG2 Attagene cis-factorial TAL promoter reporter; actives raise or lower the signal. The essentials: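 Basal-promoter background-control endpoint from a multiplexed HepG2 reporter panel. Cells were exposed 24 h, then reporter mRNA was read by RT-PCR/CE fluorescence and fitted in both directions relative to DMSO.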

Assay [2] in a line: ATG_TGFb_CIS: Attagene CIS-FACTORIAL HepG2 Assay for human Transforming Growth Factor (TGF) (AID 2282967; active means hit-call score of the fitted dose curve at least 0.9, where 1 is the maximum; inactive means score below 0.9). Particulars: HepG2 Attagene CIS TGFb reporter, mRNA transcription; actives raise or lower the signal. The essentials:
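Cells were dosed for 24 hours, after which total RNA was reverse-transcribed and reporter sequences amplified, labeled and sized by capillary electrophoresis. Activity was fitted in both directions against DMSO.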

Assay [3] deals with Steroid hormone receptor ERR1 (Homo sapiens) (UniProt P11474). The assay can be described thus: ATG_ERRa_TRANS: Attagene TRANS-FACTORIAL HepG2 Assay for human Estrogen-Related Receptor alpha (ERRa) (AID 2282971). Particulars: HepG2 Attagene TRANS reporter, ERRa transactivation. The gist of the method: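 HepG2 cells transiently transfected with GAL4-UAS reporter units and chimeric NR-Gal4 constructs; after 24 hour compound incubation, reporter mRNA quantified by RT-PCR, fluorescent labelling and capillary electrophoresis, gain of signal versus DMSO.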

The target in assay [4] is X-box-binding protein 1 (Homo sapiens) (UniProt P17861). The assay can be described thus: ATG_Xbp1_CIS: Attagene CIS-FACTORIAL HepG2 Assay for human X-box Binding Protein 1 (XBP1) (AID 2282972; active means hit-call score of the fitted dose curve at least 0.9, where 1 is the maximum; inactive means score below 0.9). Particulars: HepG2 XBP1 cis-element reporter, Attagene multiplex; actives raise or lower the signal. The gist of the method:
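Read-out: fluorescent reporter mRNA fragments resolved by capillary electrophoresis after RT-PCR. Human HepG2 liver cells carried transfected cis-promoter reporter units and were exposed to chemicals for 24 hours. Gain or loss of signal fitted relative to DMSO baseline.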

Assay [5] can be described thus: ATG_M_19_TRANS: Attagene TRANS-FACTORIAL HepG2 Assay for M19 Transcription Factor (Internal Marker) (AID 2282974). Particulars: HepG2 Attagene TRANS-FACTORIAL M19 internal marker reporter. The essentials: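 Fluorescence of 6-FAM-labelled reporter cDNA fragments, separated by capillary electrophoresis, served as the readout. These derived from HepG2 cells carrying transfected GAL4-UAS reporter units after 24 h dosing, with DMSO as negative control.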

Assay [6] is described as follows: ATG_GAL4_TRANS: Attagene TRANS-FACTORIAL HepG2 Assay for GAL4 (Internal Marker) (AID 2282976). Particulars: HepG2 Attagene TRANS GAL4 internal marker reporter. The essentials: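 Background-control readout: GAL4-UAS reporter transcript in transiently transfected HepG2 cells after 24 h compound exposure. Measured by RT-PCR, 6-FAM primer extension, HpaI digest and capillary electrophoresis; gain-of-signal fit versus DMSO.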

Assay [7] deals with Glucocorticoid receptor (Homo sapiens) (UniProt P04150). The assay can be described thus: ATG_GR_TRANS: Attagene TRANS-FACTORIAL HepG2 Assay for human Glucocorticoid Receptor (GR) (AID 2282978).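 Further: activators score as hits since higher reporter transcript over DMSO is fitted.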 Particulars: HepG2 Attagene TRANS GR reporter, mRNA transcription. The essentials:
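Fluorescent capillary-electrophoresis quantitation of reporter mRNA is the readout, taken 24 h after dosing human HepG2 cells carrying transiently transfected GAL4-UAS reporter units activated by chimeric NR-GAL4 fusions; activity scored as induction over DMSO.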

Assay [8] addresses Bile acid receptor (Homo sapiens) (UniProt Q96RI1). The experiment in a line: ATG_FXR_TRANS: Attagene TRANS-FACTORIAL HepG2 Assay for Farnesoid X Receptor (FXR) (AID 2282979).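 Further: hits raise reporter mRNA above DMSO so AC50 marks FXR activation.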 Particulars: HepG2 Attagene TRANS FXR-GAL4 reporter transcription. The gist of the method: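 HepG2 cells were transiently transfected with GAL4-UAS reporters driven by chimeric NR-Gal4 proteins and dosed for 24 h. Reporter mRNA was quantified by RT-PCR, fluorescent labelling, HpaI digestion and capillary electrophoresis, with gain of signal scored versus DMSO.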

The nature of assay [9]: ATG_M_06_TRANS: Attagene TRANS-FACTORIAL HepG2 Assay for M06 Transcription Factor (Internal Marker) (AID 2282983). Particulars: HepG2 Attagene TRANS M06 internal marker reporter. The gist of the method:
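mRNA levels of a reporter transcript, quantified as FAM fluorescence on capillary electrophoresis, served as readout. HepG2 cells expressing exogenous GAL4-chimera reporter constructs were exposed for 24 h. Gain of signal over DMSO was evaluated.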

Assay [10] deals with Transcriptional activator Myb (Homo sapiens) (UniProt P10242). The assay can be described thus: ATG_Myb_CIS: Attagene CIS-FACTORIAL HepG2 Assay for human Myeloblastosis (Myb) Proto-Oncogene Transcription Factor (AID 2282986; active means hit-call score of the fitted dose curve at least 0.9, where 1 is the maximum; inactive means score below 0.9). Particulars: HepG2 Attagene CIS-FACTORIAL Myb reporter transcription; actives raise or lower the signal. The gist of the method: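 Reporter transcript levels, quantified by fluorescent RT-PCR and capillary electrophoresis, serve as the read-out. Transfected HepG2 cells carrying cis-promoter reporter units are dosed for 24 hours, and curves are fitted bidirectionally against DMSO controls.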

Assay [11] concerns the target Hepatocyte nuclear factor 4-alpha (Homo sapiens) (UniProt P41235). The experiment in a line: ATG_HNF4a_TRANS: Attagene TRANS-FACTORIAL HepG2 Assay for human Hepatocyte Nuclear Factor 4 alpha (HNF4a) (AID 2282982). Particulars: HepG2 HNF4a transactivation reporter, mRNA readout. The essentials:
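Activity of an exogenous HNF4a–Gal4 fusion scored as induced GAL4-UAS reporter transcripts after 24 h chemical exposure of transfected human HepG2 cells. Read-out via RT-PCR with 6-FAM labelling and capillary electrophoresis; rise over DMSO baseline.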

Assay [12] deals with Oxysterols receptor LXR-beta (Homo sapiens) (UniProt P55055). The experiment in a line: ATG_LXRb_TRANS: Attagene TRANS-FACTORIAL HepG2 Assay for human Liver X Receptor beta (LXRb) (AID 2282981). Particulars: HepG2 Attagene TRANS GAL4-LXRb reporter, mRNA. The essentials: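 After 24 h chemical treatment of transfected HepG2 cells carrying exogenous NR-Gal4 chimeras, reporter mRNA was quantified by fluorescent RT-PCR and capillary electrophoresis; activity taken as increase over DMSO controls.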

The target in assay [13] is Nuclear receptor subfamily 4 group A member 2 (Homo sapiens) (UniProt P43354). The assay can be described thus: ATG_NURR1_TRANS: Attagene TRANS-FACTORIAL HepG2 Assay for human Nuclear Receptor Related Protein 1 (NURR1) (AID 2282985). Particulars: HepG2 Attagene TRANS reporter, mRNA readout. The gist of the method:
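Reporter transcript induction, measured by RT-PCR with fluorescent labelling, HpaI digestion and capillary electrophoresis, after 24 hr dosing of human HepG2 cells transiently expressing an exogenous NR-Gal4 fusion with GAL4-UAS-driven reporters; DMSO as baseline.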

Assay [14] deals with Nuclear receptor subfamily 1 group I member 3 (Homo sapiens) (UniProt Q14994). The assay can be described thus: ATG_CAR_TRANS: Attagene TRANS-FACTORIAL HepG2 Assay for human Constitutive Androstane Receptor (CAR) (AID 2282969).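 Further: activators raise reporter mRNA above DMSO so AC50 marks induction.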 Particulars: HepG2 Attagene TRANS-FACTORIAL CAR reporter. The gist of the method: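 Signal is reporter mRNA induction relative to DMSO, measured 24 h after dosing by RT-PCR with fluorescent primer extension and capillary electrophoresis. Human HepG2 liver cells carried transiently transfected chimeric NR-Gal4/GAL4-UAS reporter constructs.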

The nature of assay [15]: ATG_M_32_TRANS: Attagene TRANS-FACTORIAL HepG2 Assay for M32 Transcription Factor (Internal Marker) (AID 2282984). Particulars: HepG2 Attagene TRANS M32 internal marker reporter. The essentials: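 Internal background reporter in transfected HepG2: after 24 h chemical exposure, RNA reverse-transcribed, reporter cDNA amplified, fluorescently labelled and HpaI-cut, then sized by capillary electrophoresis. Gain of signal fitted against DMSO control.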

Assay [16] concerns the target Estrogen receptor (Homo sapiens) (UniProt P03372). The assay can be described thus: ATG_ERa_TRANS: Attagene TRANS-FACTORIAL HepG2 Assay for human Estrogen Receptor alpha (ERa) (AID 2282970). Particulars: HepG2 Attagene TRANS ERa GAL4 reporter, mRNA. The essentials:
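Gal4-fusion ERa transactivation, measured as reporter transcript level in transiently transfected HepG2 cells. Exposure 24 h; RT-PCR plus capillary electrophoresis with fluorescence detection.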

Assay [17] has as its target Estrogen-related receptor gamma (Homo sapiens) (UniProt P62508). The experiment in a line: ATG_ERRg_TRANS: Attagene TRANS-FACTORIAL HepG2 Assay for human Estrogen-Related Receptor gamma (ERRg) (AID 2282977).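 Further: hits increase reporter signal over DMSO so potencies reflect activators.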 Particulars: HepG2 Attagene TRANS reporter, ERRg transactivation. The gist of the method:
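Exogenous NR-Gal4 chimera activity measured as reporter transcript induction after 24 h in transiently transfected HepG2 cells. RNA reverse-transcribed, PCR-amplified, 6-FAM-labelled and resolved by capillary electrophoresis; increase over DMSO baseline.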

Values joined by “and” are separate entries in the source; they are usually repeats but may differ in a detail not shown here. Equal entries are not always repeated. Results filed as inconclusive are left out. Active and inactive are the calls of the source. How the source made its calls, unless noted: active means hit-call score of the fitted dose curve at least 0.9, where 1 is the maximum; inconclusive means response in the unintended direction; inactive means score below 0.9.

Bile acid receptor (Homo sapiens), sequence (Q96RI1 whole entry, looked up, the tested form may be a part): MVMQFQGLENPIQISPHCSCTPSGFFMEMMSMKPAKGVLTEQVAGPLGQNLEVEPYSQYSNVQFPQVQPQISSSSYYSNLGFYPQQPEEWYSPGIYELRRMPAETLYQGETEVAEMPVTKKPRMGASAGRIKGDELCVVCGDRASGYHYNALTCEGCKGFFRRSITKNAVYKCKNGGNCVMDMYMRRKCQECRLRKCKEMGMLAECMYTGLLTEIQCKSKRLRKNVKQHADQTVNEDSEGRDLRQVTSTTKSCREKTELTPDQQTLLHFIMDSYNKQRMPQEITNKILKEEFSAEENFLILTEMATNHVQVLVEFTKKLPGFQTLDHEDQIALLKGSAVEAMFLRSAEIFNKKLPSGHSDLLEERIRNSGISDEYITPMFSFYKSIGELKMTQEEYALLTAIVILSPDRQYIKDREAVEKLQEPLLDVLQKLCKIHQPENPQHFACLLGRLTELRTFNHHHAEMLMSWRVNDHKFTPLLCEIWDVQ
Transcriptional activator Myb (Homo sapiens), sequence (P10242 whole entry, looked up): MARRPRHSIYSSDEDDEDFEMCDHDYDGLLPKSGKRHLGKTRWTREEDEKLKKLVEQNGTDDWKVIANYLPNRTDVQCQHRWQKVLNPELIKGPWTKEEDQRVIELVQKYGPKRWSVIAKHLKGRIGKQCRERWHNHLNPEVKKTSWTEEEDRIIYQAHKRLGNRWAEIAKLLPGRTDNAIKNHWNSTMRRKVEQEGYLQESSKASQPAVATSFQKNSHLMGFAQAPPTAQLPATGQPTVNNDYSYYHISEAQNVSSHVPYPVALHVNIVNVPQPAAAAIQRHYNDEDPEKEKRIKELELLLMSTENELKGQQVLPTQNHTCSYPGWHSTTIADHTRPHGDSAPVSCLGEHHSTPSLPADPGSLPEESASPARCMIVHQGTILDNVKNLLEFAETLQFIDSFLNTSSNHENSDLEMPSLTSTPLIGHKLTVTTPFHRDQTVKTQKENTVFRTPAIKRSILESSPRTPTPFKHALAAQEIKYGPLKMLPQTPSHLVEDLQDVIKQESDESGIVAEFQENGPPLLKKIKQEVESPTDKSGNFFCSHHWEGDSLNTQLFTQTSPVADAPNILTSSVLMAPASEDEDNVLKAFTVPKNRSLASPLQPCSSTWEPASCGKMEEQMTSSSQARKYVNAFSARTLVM
Glucocorticoid receptor (Homo sapiens), sequence (P04150 whole entry, looked up, the tested form may be a part): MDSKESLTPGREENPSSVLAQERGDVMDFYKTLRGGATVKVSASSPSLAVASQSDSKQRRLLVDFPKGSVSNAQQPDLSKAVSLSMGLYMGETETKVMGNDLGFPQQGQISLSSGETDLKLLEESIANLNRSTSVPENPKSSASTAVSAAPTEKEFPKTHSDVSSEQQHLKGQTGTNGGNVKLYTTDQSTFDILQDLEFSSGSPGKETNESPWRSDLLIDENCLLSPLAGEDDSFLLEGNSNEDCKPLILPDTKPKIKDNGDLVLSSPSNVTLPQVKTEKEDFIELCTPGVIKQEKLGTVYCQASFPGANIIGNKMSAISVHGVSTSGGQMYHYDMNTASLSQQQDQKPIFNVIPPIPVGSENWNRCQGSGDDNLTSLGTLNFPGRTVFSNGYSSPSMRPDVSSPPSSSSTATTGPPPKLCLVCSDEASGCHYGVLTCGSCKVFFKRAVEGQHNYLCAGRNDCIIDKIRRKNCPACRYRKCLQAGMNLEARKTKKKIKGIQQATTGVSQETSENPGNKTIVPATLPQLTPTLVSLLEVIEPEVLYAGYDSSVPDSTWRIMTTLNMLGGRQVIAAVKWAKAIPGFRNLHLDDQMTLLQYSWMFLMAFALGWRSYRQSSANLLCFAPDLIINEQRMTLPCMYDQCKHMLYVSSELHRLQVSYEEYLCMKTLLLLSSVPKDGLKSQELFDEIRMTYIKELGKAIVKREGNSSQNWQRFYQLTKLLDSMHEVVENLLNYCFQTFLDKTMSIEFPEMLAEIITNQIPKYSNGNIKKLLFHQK
Nuclear receptor subfamily 4 group A member 2 (Homo sapiens), sequence (P43354 whole entry, looked up, the tested form may be a part): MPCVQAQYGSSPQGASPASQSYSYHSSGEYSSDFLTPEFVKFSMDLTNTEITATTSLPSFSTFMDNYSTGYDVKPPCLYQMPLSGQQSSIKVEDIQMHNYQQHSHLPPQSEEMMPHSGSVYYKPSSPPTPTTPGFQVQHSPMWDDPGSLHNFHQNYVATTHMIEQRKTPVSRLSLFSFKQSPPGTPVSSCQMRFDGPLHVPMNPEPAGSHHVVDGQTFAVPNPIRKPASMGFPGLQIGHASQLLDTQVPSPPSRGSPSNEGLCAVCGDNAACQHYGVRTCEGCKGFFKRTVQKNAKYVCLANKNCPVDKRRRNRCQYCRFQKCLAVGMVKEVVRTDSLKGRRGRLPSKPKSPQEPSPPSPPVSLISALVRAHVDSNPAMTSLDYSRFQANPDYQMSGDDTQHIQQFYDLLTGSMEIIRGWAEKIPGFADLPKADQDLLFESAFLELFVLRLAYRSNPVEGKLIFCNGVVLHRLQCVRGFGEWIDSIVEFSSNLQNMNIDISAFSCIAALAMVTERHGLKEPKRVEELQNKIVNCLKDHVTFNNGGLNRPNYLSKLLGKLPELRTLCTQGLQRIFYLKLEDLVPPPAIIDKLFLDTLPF
Oxysterols receptor LXR-beta (Homo sapiens), sequence (P55055 whole entry, looked up, the tested form may be a part): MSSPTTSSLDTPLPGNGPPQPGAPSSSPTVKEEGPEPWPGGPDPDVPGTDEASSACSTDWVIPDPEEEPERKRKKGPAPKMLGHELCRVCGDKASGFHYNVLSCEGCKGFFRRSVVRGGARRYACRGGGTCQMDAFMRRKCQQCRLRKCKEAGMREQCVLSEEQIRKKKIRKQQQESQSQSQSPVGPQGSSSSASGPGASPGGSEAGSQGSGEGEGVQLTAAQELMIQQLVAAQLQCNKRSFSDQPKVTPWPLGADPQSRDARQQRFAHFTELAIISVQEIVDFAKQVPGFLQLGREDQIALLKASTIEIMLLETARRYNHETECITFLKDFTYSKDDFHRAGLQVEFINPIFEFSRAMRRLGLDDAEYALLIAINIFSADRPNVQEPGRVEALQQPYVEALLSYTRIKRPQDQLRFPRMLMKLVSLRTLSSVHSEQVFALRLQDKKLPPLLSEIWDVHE
X-box-binding protein 1 (Homo sapiens), sequence (P17861 whole entry, looked up, the tested form may be a part): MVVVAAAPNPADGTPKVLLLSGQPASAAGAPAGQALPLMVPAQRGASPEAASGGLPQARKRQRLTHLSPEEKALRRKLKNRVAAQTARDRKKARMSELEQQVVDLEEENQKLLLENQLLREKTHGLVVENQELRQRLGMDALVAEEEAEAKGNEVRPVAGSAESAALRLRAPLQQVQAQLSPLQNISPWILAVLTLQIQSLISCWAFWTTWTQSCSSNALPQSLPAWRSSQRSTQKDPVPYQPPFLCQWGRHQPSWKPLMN
Hepatocyte nuclear factor 4-alpha (Homo sapiens), sequence (P41235 whole entry, looked up, the tested form may be a part): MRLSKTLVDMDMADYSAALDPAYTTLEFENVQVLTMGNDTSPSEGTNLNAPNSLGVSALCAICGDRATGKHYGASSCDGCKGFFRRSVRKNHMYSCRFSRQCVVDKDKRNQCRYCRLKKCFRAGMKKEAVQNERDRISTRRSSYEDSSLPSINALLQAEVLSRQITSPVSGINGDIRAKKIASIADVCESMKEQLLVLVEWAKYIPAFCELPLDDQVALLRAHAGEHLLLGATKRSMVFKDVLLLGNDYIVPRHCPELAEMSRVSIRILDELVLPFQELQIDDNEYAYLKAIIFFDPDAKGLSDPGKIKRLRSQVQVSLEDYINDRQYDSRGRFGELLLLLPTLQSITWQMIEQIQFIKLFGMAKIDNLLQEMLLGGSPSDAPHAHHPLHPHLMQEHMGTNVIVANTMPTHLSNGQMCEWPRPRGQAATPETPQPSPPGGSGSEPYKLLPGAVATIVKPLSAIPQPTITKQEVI
Steroid hormone receptor ERR1 (Homo sapiens), sequence (P11474 whole entry, looked up, the tested form may be a part): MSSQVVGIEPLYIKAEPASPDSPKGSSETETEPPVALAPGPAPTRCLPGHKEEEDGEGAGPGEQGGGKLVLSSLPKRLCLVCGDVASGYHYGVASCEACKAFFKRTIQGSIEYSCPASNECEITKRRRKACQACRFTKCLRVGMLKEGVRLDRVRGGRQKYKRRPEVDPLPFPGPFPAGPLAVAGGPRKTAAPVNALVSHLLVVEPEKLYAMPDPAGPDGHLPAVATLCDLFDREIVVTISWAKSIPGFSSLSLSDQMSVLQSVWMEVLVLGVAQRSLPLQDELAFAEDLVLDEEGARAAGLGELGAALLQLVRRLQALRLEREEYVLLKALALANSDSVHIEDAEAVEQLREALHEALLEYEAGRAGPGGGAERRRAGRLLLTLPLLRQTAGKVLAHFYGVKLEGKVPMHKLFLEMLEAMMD
Estrogen-related receptor gamma (Homo sapiens), sequence (P62508 whole entry, looked up, the tested form may be a part): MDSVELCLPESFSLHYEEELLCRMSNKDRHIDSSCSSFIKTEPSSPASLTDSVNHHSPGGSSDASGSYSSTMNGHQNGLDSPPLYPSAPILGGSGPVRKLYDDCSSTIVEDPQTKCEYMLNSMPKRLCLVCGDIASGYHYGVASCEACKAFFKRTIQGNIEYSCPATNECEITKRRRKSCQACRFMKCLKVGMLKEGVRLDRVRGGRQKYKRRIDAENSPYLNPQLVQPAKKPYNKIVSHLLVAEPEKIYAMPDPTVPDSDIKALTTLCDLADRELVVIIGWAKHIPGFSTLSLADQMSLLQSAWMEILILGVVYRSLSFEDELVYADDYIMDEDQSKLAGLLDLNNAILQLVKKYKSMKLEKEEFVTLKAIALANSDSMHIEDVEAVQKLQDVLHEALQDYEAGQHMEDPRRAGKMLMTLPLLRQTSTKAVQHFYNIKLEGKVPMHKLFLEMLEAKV
Nuclear receptor subfamily 1 group I member 3 (Homo sapiens), sequence (Q14994 whole entry, looked up, the tested form may be a part): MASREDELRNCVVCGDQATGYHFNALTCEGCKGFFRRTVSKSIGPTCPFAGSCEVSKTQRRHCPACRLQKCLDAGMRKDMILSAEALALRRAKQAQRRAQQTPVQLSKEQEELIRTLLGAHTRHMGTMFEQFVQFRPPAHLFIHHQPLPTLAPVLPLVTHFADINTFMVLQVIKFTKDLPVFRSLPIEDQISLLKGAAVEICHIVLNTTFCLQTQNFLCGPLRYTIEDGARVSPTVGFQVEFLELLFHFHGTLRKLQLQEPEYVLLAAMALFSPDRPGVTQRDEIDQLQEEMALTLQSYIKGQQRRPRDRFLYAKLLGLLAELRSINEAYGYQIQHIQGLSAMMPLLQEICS

With `CC(c1ccc(O)cc1)(c1ccc(O)cc1)c1ccc(O)cc1`, the compound was called inactive in [1], in [2], in [3], in [5], in [6] and in [7]. Besides, the call in assay [9] and in [10] was inactive. Besides, the AC50 in assay [4] is 11.1 µM (active); in assay [8] it was 2.98 µM (active).
For `Cc1cccc(C)c1N`, the compound was classed as inactive in assay [1], in [2], in assay [4], in assay [6], in assay [7] and in assay [8]. The result in assay [11], in assay [9] and in [10] was inactive.
As for `CC#Cc1cc(C)nc(Nc2ccccc2)n1`, the compound was classed as inactive in assay [1], in assay [2], in assay [4], in assay [7], in [12] and in assay [9]. For the same compound, the result in [13] and in [10] was inactive.
As to `N#Cc1ccc(N(CC(N)=O)CC(F)(F)F)cc1C(F)(F)F`, the compound was called inactive in assay [1], in [2], in [4], in assay [5], in [6] and in assay [10].
`NS(=O)(=O)C(F)(F)C(F)(F)C(F)(F)C(F)(F)C(F)(F)C(F)(F)C(F)(F)C(F)(F)F`: the result in [1], in assay [2], in assay [14], in assay [5], in [7] and in [8] was inactive. Also, the compound was classed as inactive in assay [12], in assay [11], in assay [9], in [13] and in [10]. Moreover, the AC50 in assay [4] is 41.7 µM (active) and 39.9 µM (active) and 50 µM (active).
For `Cc1ccc(O)c(C)c1`, the call in assay [1], in assay [2], in [3], in assay [4], in assay [5] and in [6] was inactive. The compound was classed as inactive in [7] and in assay [10].
On to `COS(=O)(=O)OC`, for which the call in [1], in assay [2], in assay [4], in [12], in [9] and in assay [15] was inactive. The result in [13] and in assay [10] was inactive.
As for `CCSC(=O)N(CC)C1CCCCC1`, the result in assay [1], in assay [2], in [16], in assay [4], in assay [5] and in assay [12] was inactive. The outcome in [10] was inactive.
Turning to `CC1=C2C[C@H]3[C@@H](CC=C4C[C@@H](O)CC[C@@]43C)[C@@H]2CC[C@]12O[C@@H]1C[C@H](C)CN[C@H]1[C@H]2C`, the outcome in assay [1], in [2], in [4], in assay [6], in [7] and in assay [8] was inactive. Moreover, the call in assay [9], in assay [15] and in assay [10] was inactive.
Turning to `C[C@]12CCC(=O)C=C1CC[C@@H]1[C@@H]2CC[C@]2(C)C(=O)CC[C@@H]12`, the compound was called inactive in [1], in assay [2], in [4], in assay [6], in [17] and in assay [8]. Also, the compound was classed as inactive in assay [12], in [11], in [9], in [13] and in [10].
